# In all, about 420,000 compounds went through this assay and about 50,000 (12%) were called active. Another 26% or so got no clear call; they are omitted. This excerpt belongs to a sample that is enriched for actives. Values without a mark were called inactive. Calls follow the shape of the dose curve; as a rule, active = well fitted inhibition curve with a large enough effect; inconclusive = small, poorly fitted or top-dose-only effect; inactive = flat fitted curve, though single readings scatter.
# Assay: qHTS for Inhibitors of human tyrosyl-DNA phosphodiesterase 1 (TDP1): qHTS in cells in presence of CPT; also: nearly all actives have a fitted effect of over 55% in size
# Conditions: chicken DT40 Tdp1-/-;hTDP1 cells + 20 nM CPT, ATP luminescence, 48 h; series mostly up to 46.2 µM; activity change, negative = growth inhibition: at the top concentration
# How it was run: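 Chicken DT40 Tdp1-/- cells complemented with human TDP1, 400 cells/well, exposed to compounds plus 20 nM camptothecin for at least 48 h at 37 C; viability read as ATP content by CellTiter-Glo luminescence.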
# % is scaled to controls: 0 for no effect and ±100 for the full control effect; potency is read from the fitted curve at half-maximal effect.
Structure (SMILES),"activity change, negative = growth inhibition [%]",Potency
CCCOc1ccc(F)cc1-c1cc(C(=O)Nc2ccc(F)c(Cl)c2)[nH]n1,–,14.6 µM (active)
CC(Nc1nc(C(F)(F)F)nc2ccccc12)c1cccs1 (configuration not stated),–,16.4 µM (active)
O=C(Nc1cccc2ccccc12)c1onc2c1CCCC2,–,10.3 µM (active)
Cc1cc(C)cc(OCC(=O)OCC(=O)NC2CCCC2)c1,7.16,–
COc1ccc(-n2cnnc2SCC(=O)Nc2cccc(S(N)(=O)=O)c2)cc1,-3.28,–
CCc1nn(CC(=O)N2CCN(c3cc(C)ccc3C)CC2)c(=O)c2cc3occc3n12,-24.8,–
O=C(/C=C/[C@H]1O[C@@H](n2cnc3c(NC(=O)c4ccccc4)ncnc32)[C@H](O)[C@@H]1O)NCc1ccccc1,-25.5,–
Cc1cc(N)n(-c2ccc(S(=O)(=O)N3CCCC3)cc2[N+](=O)[O-])n1,-7.74,–
CCn1c(SCC(=O)Nc2ccc3c(c2)OCCO3)nnc1-c1ccncc1,3.72,–
O=C(c1cc(COc2ccc(F)cc2F)on1)N1CCOCC1,8.14,–
O=c1cc(CO)oc(CN2CCC(Cc3ccccc3)CC2)c1O,-6.74,–
O=C(NCC(=O)N1CCC2(CC1)NCCc1[nH]cnc12)c1ccc(Br)cc1,-15.1,–
COc1ccc(N2CCN(C(=O)[C@@H](NC(=O)c3cc(OC)cc(OC)c3)C(C)C)CC2)cc1,–,14.6 µM (active)
CCC(C)NC(=O)C1c2ccccc2C(=O)N1Cc1ccccc1 (configuration not stated),-9.45,–
CC(C#N)(NC(=O)CN1CCN(S(=O)(=O)c2cc(C(F)(F)F)ccc2Cl)CC1)C1CC1 (configuration not stated),-37.5,–
O=C(NCc1ccccc1)C(c1ccco1)N(C(=O)c1csnn1)c1ccccc1F (configuration not stated),-13,–
CCCn1nc(NS(=O)(=O)c2ccccc2)c2cc3cc(C)ccc3nc21,-16.6,–
O=S(=O)(c1cc(Cl)ccc1Cl)N1CCN(Cc2ccco2)CC1,-18.5,–
O=C(O)CN1c2cccc3cccc(c23)S1(=O)=O,8.65,–
O=c1c2ccccc2nc2n1C(CSCc1ccccc1)CS2 (configuration not stated),–,8.2 µM (active)
CCOC(=O)C1=CC[C@@H](c2ccccc2)N(S(=O)(=O)c2ccc(C)cc2)[C@H]1c1cccc(OC)c1,–,23.1 µM (active)
COc1ccc(C(=O)C2CCCN(S(=O)(=O)c3cccc(C)c3)C2)c(C)c1 (configuration not stated),–,16.4 µM (active)
O=C(NC1CCCCC1)n1c(=O)oc2cc(S(=O)(=O)N3CCCCC3)ccc21,-26.8,–
Cc1cc(NC(=O)CCC(=O)N(CC(=O)NCC2CCCO2)c2ccccc2)no1 (configuration not stated),1.99,–
O=C(C1=C(O)C(=O)N(Cc2ccccc2)C1c1ccco1)c1ccco1 (configuration not stated),-1.15,–

Structure (SMILES),"activity change, negative = growth inhibition [%]",Potency
CN1CCCN(C(=O)C2CCCCC2)CC1,10,–
CCn1c2c(c(=O)n3ncc(C(=O)N4CCN(c5ccccc5)CC4)c13)CN(Cc1ccc(OC)cc1)CC2,–,16.4 µM (active)
CC(C)Cc1cc(C(=O)NCCc2ccccc2)no1,-26.4,–
CC1(C(=O)O)CCC(C(=O)Nc2ccc(Cl)c(Cl)c2)C1(C)C (configuration not stated),13.4,–
O=C(N/N=C/c1ccc(Br)o1)c1cncc(Br)c1,-1.47,–
COc1ccc(CC(=O)N/N=C(\C)c2ccccn2)cc1,–,3.66 µM (active)
CN(C)CCn1c2c(c(SCC(=O)Nc3ccccc3C(F)(F)F)nc1=O)CCCC2,-2.77,–
NC(=O)C1CCN(C(=O)c2ccc3c(=O)n(Cc4cccc(Br)c4)c(=S)[nH]c3c2)CC1,-0.901,–
C/C(=N/OC(=O)c1cccc(C(F)(F)F)c1)c1cnccn1,0.565,–
C#CCN(N(C)c1ncc(C(F)(F)F)cc1Cl)S(=O)(=O)c1ccc2ccccc2c1,-15.9,–
CCCCC(O)C1=C[N+](=O)CC=C1 (configuration not stated),2.01,–
COC(=O)c1ccc(NCC(=O)c2ccccc2)cc1,-1.26,–
O=C(COC(=O)c1cncc(Br)c1)Nc1ccc(S(=O)(=O)N2CCOCC2)cc1,-19.1,–
Cc1cc(F)ccc1S(=O)(=O)Nc1ccc(C(=O)N(C)Cc2ccco2)cc1,-17.2,–
Cn1cc(C(=O)c2ccc(Cl)cc2Cl)cc1C(=O)NN,-12,–
C=CCNC(=O)c1cc(-c2ccccc2O)on1,-22.6,–
CCN(C(=O)CSc1nc(N)cc(=O)[nH]1)C1CCS(=O)(=O)C1 (configuration not stated),-3.6,–
CCNC(=O)C1CCCN(C(=O)c2ccc(OC)cc2OC)CC1 (configuration not stated),-9.47,–
COCCNC(=O)C1C(=O)Nc2ccccc2C(=O)N1c1ccc2c(c1)OCCO2 (configuration not stated),-9.47,–
C[C@H](CO)N1C[C@H](C)[C@@H](CN(C)C(=O)C2CCCCC2)OCc2cnnn2CCCC1=O,-22.6,–
CCOCCCNCc1ccc(OCc2ccc(F)cc2)c(OC)c1,-17.6,–
COc1cc(OC)cc(C(=O)NNC(=O)CNC(=O)c2ccc(Br)o2)c1,21.2,–
O=C(NCCC1=CCCCC1)c1ccc(-n2cncn2)cc1,3.69,–
CC(=O)N1CCN(S(=O)(=O)c2cccc(C(=O)NC3CCC(C)CC3)c2)CC1 (configuration not stated),0.375,–
Cc1ccc(NC(=O)CN2CCc3ccccc3C2)cc1C,-29.3,–

Structure (SMILES),"activity change, negative = growth inhibition [%]",Potency
CN(C)N1C(N)=C(C#N)C(c2ccc(Br)cc2)C2=C1CCCC2=O (configuration not stated),5.39,–
Cc1ccc(-c2nn(CC(C)(C)C)c3ncnc(N)c23)cc1,–,6.68 µM (active)
CCOC(=O)C1=C(C)c2ccccc2OC1(C)C(=O)OCC (configuration not stated),-15.8,–
COCCNC(=O)CSc1nc(N)c(NC(=O)c2ccco2)c(=O)[nH]1,3.53,–
COc1ccc(CCNC(=O)COC(=O)c2ccc[nH]c2=O)cc1,3.7,–
COc1ccc(-c2cn3nc(N4CCC(C(=O)Nc5cccc(C)c5C)CC4)sc3n2)cc1,–,20.6 µM (active)
COc1ccc(C(=O)O)cc1S(=O)(=O)NC1CCN(Cc2ccccc2)CC1,14.9,–
COc1ccccc1CN1CCC(CNC(=O)c2cnn(-c3ccccc3Cl)c2C2CCN(C(=O)OC(C)(C)C)CC2)CC1,–,8.2 µM (active)
O=C(CSc1nnc(N2CCOCC2)n1-c1cccc(F)c1)N1CCN(c2ccccn2)CC1,1.76,–
COC(=O)C1=C(C(=O)OC)[C@@H]2N(C)c3ccccc3[C@@]23C[C@@H](C(=O)OC)N(C(=O)c2ccco2)C3=N1,2.69,–
COc1cc(CN2CCCC(C(=O)c3ccc(SC)cc3)C2)cc(Cl)c1O (configuration not stated),–,11.6 µM (active)
CC(C)CNC(=O)C1(C)CCCN1C(=O)CSc1ccccc1 (configuration not stated),-17.6,–
Cn1nccc1/C=N\NC(=O)c1ccc(Cl)cc1,-7.55,–
CCOC(CNC(=O)C1CCN(S(=O)(=O)c2ccc3nc4c(c(C(=O)O)c3c2)CC(C)CC4)CC1)OCC (configuration not stated),5.36,–
O=Cc1c(NCCCN2CCCC2=O)c2ccccc2[nH]c1=O,1.3,–
CC(C)CCNC(=O)Cn1c(=O)oc2cc(S(=O)(=O)N3CC(C)CC(C)C3)ccc21 (configuration not stated),–,23.1 µM (active)
CCCCOc1ccc(C(C)(O)CCN2CCOCC2)cc1 (configuration not stated),7.6,–
CCOc1ccc(C(=O)NC(=S)Nc2ccc(N3CCOCC3)c(Cl)c2)cc1[N+](=O)[O-],–,0.146 µM (active)
COc1ccc(C2CC(c3cccs3)Nc3nnnn32)cc1 (configuration not stated),18.1,–
Cc1cccc(C(=O)Nc2ccc(C(=O)/C=C/c3cccs3)cc2)c1,–,16.4 µM (active)
COc1ccc(/C=C/C(=O)Nc2cccnc2)cc1OC,16.1,–
CCOC(=O)COn1c(=O)c(-c2ccc(OCC)cc2)[n+]([O-])c2ccccc21,-16.7,–
NNC(=O)CSc1nnc(-c2ccccc2)n1-c1ccccc1,-1.97,–
CC(=O)Nc1cccc(NC(=O)CSc2nccn2Cc2ccc(F)cc2)c1,-29,–
CCC1=Nc2cc(C(=O)NCCCOC(C)C)ccc2Sc2ccc(C)cc21,–,0.92 µM (active)

Structure (SMILES),"activity change, negative = growth inhibition [%]",Potency
Cc1cc(C(=O)Nc2ccccc2N2CCOCC2)c2ccccc2n1,-11.9,–
Cc1ccc2nc3n(c(=O)c2c1)CCC3,-18.1,–
N#Cc1c(N)nc2c(c1N)CC(C(F)(F)F)O2 (configuration not stated),0.681,–
N#Cc1cccc(NC(=O)COC(=O)c2ccccc2C(=O)c2ccc(Cl)c([N+](=O)[O-])c2)c1,–,20.6 µM (active)
COc1cc(OC)c(NC(=O)C2CCCN2C(=O)OCc2ccccc2)cc1Cl (configuration not stated),-5.29,–
CCOC(=O)C1CCCN(C(=O)c2ccc(N(C)C)cc2)CC1 (configuration not stated),-17.9,–
COc1cccc(CNc2nc(NCc3cccs3)nc3ccsc23)c1,–,23.1 µM (active)
CCOc1cc(C(=O)O)ccc1OCCOc1ccccc1,11.7,–
CN(C(=O)c1ccc2c(c1)N(Cc1cccc(Cl)c1)C(=O)c1ccccc1S2=O)C1CCCCC1 (configuration not stated),–,18.4 µM (active)
CCOC(=O)c1cnc2nc(SCc3ccccc3Cl)[nH]n2c1=O,-4.22,–
Cc1nc2ccc(N)nc2nc1C,1.9,–
CCOC(=O)CNc1nc(Cl)nc(Nc2ccc(OC)cc2OC)n1,-6.66,–
CCOc1ccc(Nc2oc(/C=C/c3ccc(F)cc3)nc2C#N)cc1,-22.1,–
C=CCN(CC=C)S(=O)(=O)c1ccc(C(=O)Nc2sc3c(c2C(N)=O)CCCCC3)cc1,–,13 µM (active)
COc1ccc(CCNC(=O)c2cc(-c3ccc4c(c3)OCO4)on2)cc1OC,-10.1,–
COc1ccc(N(C)S(=O)(=O)c2cccc3nsnc23)cc1,11.3,–
O=C(CCc1ccccc1)Nc1ccnn1C1CCN(Cc2ccc(OCCO)cc2)CC1,6.63,–
COc1ccc2cc(C(=O)NCC3CCCO3)[nH]c2c1 (configuration not stated),-0.892,–
CC(C)CC(COCc1ccc(Cl)cc1)N1CCN(C(=O)c2ccc(C(F)(F)F)cc2)CCC1=O (configuration not stated),–,14.6 µM (active)
O=C(Nc1nccs1)C1CCN(S(=O)(=O)c2ccc(Cl)c(C(F)(F)F)c2)CC1,-10.5,–
O=C(CN1CCN(c2ccc(Cl)cc2)CC1)c1ccccc1,-26.7,–
O=C1OC(C(=O)Nc2cccc(Br)c2)Cc2ccccc21 (configuration not stated),8.89,–
